Assay results: the supplement of paper PMC6607015
Counter-ions that a name gives are not always drawn.

Columns and labels:
Conditions in all cases: compound concentration in added solution (µM; 5 µl added to 20 µl cells): 10; 18 h
A431 [1] = assay: LBPA endosome anti-LBPA integrated intensity (sum per cell), Z-score; higher = more LBPA staining
Method in brief: (§1)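 Z-scores normalised in AcuityXpress are given for per-cell integrated LBPA or filipin intensity, measured whole-cell or within LBPA endosomes by MetaXpress segmentation. Cells (HeLa MZ or A431, 3,500 per well in 20 µl) were seeded onto 5 µl of 10 µM compound solution in duplicate 384-well imaging plates and fixed in 4% PFA after 18 h.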

HeLa MZ [2] = assay: as above
Method in brief: as §1

A431 [3] = assay: whole-cell filipin (free cholesterol) integrated intensity, Z-score; higher = more cholesterol staining
Method in brief: as §1

HeLa MZ [4] = assay: as above
Method in brief: as §1

A431 [5] = assay: filipin (cholesterol) integrated intensity within LBPA endosomes, Z-score; higher = more cholesterol in LBPA endosomes
Method in brief: as §1

HeLa MZ [6] = assay: as above
Method in brief: as §1

| SMILES | LBPA endosome anti-LBPA integrated intensity (z-score) (A431 [1]) | LBPA endosome anti-LBPA integrated intensity (z-score) (HeLa MZ [2]) | whole-cell filipin (z-score) (A431 [3]) | whole-cell filipin (z-score) (HeLa MZ [4]) | filipin (z-score) (A431 [5]) | filipin (z-score) (HeLa MZ [6]) |
| --- | --- | --- | --- | --- | --- | --- |
| C[C@]12CC[C@@H]3c4ccc(O)cc4CC[C@H]3[C@@H]1CCC2=O [Estrone] | -0.124 | 0.505 | -0.166 | -0.0664 | -0.236 | -0.151 |
| CCN(CCCCOC(=O)c1ccc(OC)c(OC)c1)C(C)Cc1ccc(OC)cc1 (configuration not stated) [Mebeverine hydrochloride] | 2.42 | 2.15 | 1.9 | 1.63 | 2.46 | 2.74 |
| CCc1nc(N)nc(N)c1-c1ccc(Cl)cc1 [Pyrimethamine] | 0.585 | 0.917 | 0.585 | -0.093 | -0.133 | -0.422 |
| OC(CCN1CCCCC1)(c1ccccc1)C1CC2C=CC1C2 (configuration not stated) [Biperiden hydrochloride] | 1.21 | 1.45 | -0.251 | -0.585 | 0.329 | 0.363 |
| CC[C@]12CCCN3CCc4c(n(c5ccccc45)[C@@](O)(C(=O)OC)C1)[C@@H]32 [Vincamine] | -0.234 | 0.384 | -0.552 | -1.23 | -0.453 | -0.216 |
| CC=CC(=O)N(CC)c1ccccc1C [Crotamiton] | -0.66 | -1.3 | -0.358 | -0.316 | -0.501 | -0.424 |
| NNC(=O)c1ccncc1 [Isoniazid] | -0.56 | -1.34 | -0.938 | -1.09 | -0.477 | -0.667 |
| C=C1C[C@H]2[C@@H]3C=C(C)C4=CC(=O)CC[C@]4(C)[C@H]3CC[C@]2(C)[C@@]1(OC(C)=O)C(C)=O [Melengestrol acetate] | 1.2 | 1.67 | 2.08 | 1.46 | 1.58 | 1.05 |
| C#C[C@]1(O)CC[C@H]2[C@@H]3CCc4cc(OC)ccc4[C@H]3CC[C@@]21C [Ethynylestradiol 3-methyl ether] | -0.376 | 0.717 | -0.391 | 0.0701 | -0.42 | -0.16 |
| O=C1OCCN1/N=C/c1ccc([N+](=O)[O-])o1 [Furazolidone] | -0.473 | -0.0304 | -0.00282 | 0.522 | -0.483 | -0.65 |
| CN1CCC[C@@H]1CCO[C@](C)(c1ccccc1)c1ccc(Cl)cc1 [Clemastine fumarate] | 2.28 | 0.882 | 0.619 | -0.348 | 2.73 | 1.84 |
| Cc1ccsc1/C=C/C1=NCCCN1C [Morantel tartrate] | -0.53 | -0.0789 | -1.09 | -0.906 | -0.593 | -0.756 |
| O=C1OC(CN2CCOCC2)CN1/N=C/c1ccc([N+](=O)[O-])o1 (configuration not stated) [Furaltadone hydrochloride] | -0.539 | -0.499 | -0.319 | -0.322 | -0.493 | -0.666 |
| Nc1nc2c(ncn2COCCO)c(=O)[nH]1 [Acyclovir] | -0.598 | -1.1 | -1.13 | -0.395 | -0.557 | -0.66 |
| Cc1cn[nH]c1 [Fomepizole] | -0.605 | -0.603 | -0.686 | -0.874 | -0.557 | -0.633 |
| Cc1ccccc1C(OCCN(C)C)c1ccccc1 (configuration not stated) [Orphenadrine hydrochloride] | -0.188 | 0.0858 | -0.344 | 1.02 | 0.191 | 0.681 |
| C/C=C(/C(=C/C)c1ccc(O)cc1)c1ccc(O)cc1 [Dienestrol] | -0.546 | -0.673 | -0.449 | -0.338 | -0.497 | -0.451 |
| CCn1cc(C(=O)O)c(=O)c2cc(F)c(N3CCN(C)CC3)cc21 [Pefloxacine] | -0.525 | -0.713 | -0.866 | -1.02 | -0.571 | -0.621 |
| CCN1CCCC(OC(=O)C(c2ccccc2)c2ccccc2)C1 (configuration not stated) [Piperidolate hydrochloride] | 1.4 | 1.47 | 1.77 | 1.11 | 1.7 | 0.861 |

| SMILES | LBPA endosome anti-LBPA integrated intensity (z-score) (A431 [1]) | LBPA endosome anti-LBPA integrated intensity (z-score) (HeLa MZ [2]) | whole-cell filipin (z-score) (A431 [3]) | whole-cell filipin (z-score) (HeLa MZ [4]) | filipin (z-score) (A431 [5]) | filipin (z-score) (HeLa MZ [6]) |
| --- | --- | --- | --- | --- | --- | --- |
| CC(C)N1CCN(c2ccc(OCC3COC(Cn4cncn4)(c4ccc(Cl)cc4Cl)O3)cc2)CC1 (configuration not stated) [Terconazole] | 3.33 | 2.49 | 1.58 | 1.5 | 3.31 | 4.7 |
| CCCCNc1c(C(=O)OCC)c(C)nc2c1cnn2CC [Tracazolate hydrochloride] | 0.273 | 1.37 | 0.113 | 1.2 | 0.00245 | 0.287 |
| O=C(NCCO[N+](=O)[O-])c1cccnc1 [Nicorandil] | -0.51 | -0.536 | -0.699 | -0.868 | -0.497 | -0.545 |
| CC(COc1ccccc1)N(CCCl)Cc1ccccc1 (configuration not stated) [Phenoxybenzamine hydrochloride] | -0.295 | -0.519 | -0.105 | 0.141 | -0.396 | -0.505 |
| C#C[C@]1(O)CC[C@H]2[C@@H]3CCC4=C(CCC(=O)C4)[C@H]3CC[C@@]21C [Norethynodrel] | -0.487 | -0.658 | -0.784 | -0.871 | -0.48 | -0.512 |
| CCN(Cc1ccncc1)C(=O)C(CO)c1ccccc1 (configuration not stated) [Tropicamide] | -0.503 | -0.535 | -0.78 | -0.974 | -0.52 | -0.592 |
| CCC(=O)O[C@]1(C(=O)CCl)[C@@H](C)C[C@H]2[C@@H]3CCC4=CC(=O)C=C[C@]4(C)[C@@]3(F)[C@@H](O)C[C@@]21C [Clobetasol propionate] | -0.343 | -0.845 | 0.00699 | -0.332 | -0.266 | -0.465 |
| C[C@]12CC[C@@H]3c4ccc(O)cc4C[C@@H](CCCCCCCCC[S+]([O-])CCCC(F)(F)C(F)(F)F)[C@H]3[C@@H]1CC[C@@H]2O (some centres not stated) [Fulvestrant] | 1.44 | 1.71 | 1.52 | 1.48 | 1.64 | 2.16 |
| CN(C)CCCN1c2ccccc2Sc2ccc(C(F)(F)F)cc21 [Triflupromazine hydrochloride] | 3.06 | 1.61 | 0.711 | 0.675 | 2.23 | 2.87 |
| CN1CCC(=C2c3ccccc3CC(=O)c3sccc32)CC1 [Ketotifen fumarate] | 0.0746 | 0.508 | 0.273 | -0.159 | 0.289 | 0.175 |
| c1ccc2[nH]c(-c3cscn3)nc2c1 [Tiabendazole] | -0.626 | -1.01 | -0.678 | -0.558 | -0.54 | -0.645 |
| CO[C@@]1(NC(=O)C2SC(=C(C(N)=O)C(=O)O)S2)C(=O)N2C(C(=O)O)=C(CSc3nnnn3C)CS[C@@H]21 (some centres not stated) [Cefotetan] | -0.675 | -1.41 | -0.843 | -0.864 | -0.604 | -0.594 |
| Cc1c(NC(=O)c2cccnc2)c(=O)n(-c2ccccc2)n1C [Nifenazone] | -0.531 | -0.887 | -0.738 | -0.647 | -0.626 | -0.754 |
| CC(=C(CCO)SSCC1CCCO1)N(C=O)Cc1cnc(C)nc1N (stereo in doubt) [Fursultiamine Hydrochloride] | -0.412 | -0.276 | -0.00261 | 0.173 | -0.513 | -0.472 |
| CC[N+](CC)(CC)CCC(O)(c1ccccc1)C1CCCCC1 (configuration not stated) [Tridihexethyl chloride] | -0.607 | -0.578 | -0.338 | -0.512 | -0.437 | -0.697 |
| CC(=O)N[C@@H](CS)C(=O)O [Acetylcysteine] | -0.477 | -0.307 | -0.0556 | -0.751 | -0.4 | -0.456 |
| CC#C[C@]1(O)CC[C@H]2[C@@H]3CCC4=CC(=O)CCC4=C3[C@@H](c3ccc(N(C)C)cc3)C[C@@]21C [Mifepristone] | -0.423 | 0.259 | -0.703 | -0.6 | -0.386 | -0.393 |
| CCOc1ccc(NC(C)=O)cc1 [Phenacetin] | -0.594 | -0.322 | -0.814 | -0.392 | -0.555 | -0.582 |
